Here are results for 36 molecules from PubChem BioAssay.

Calls of active or inactive are those of the source.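 The calls were made as follows: active = compounds whose cell count with miR-34 switched on is under 0.7 times the count with it off; inactive = the rest.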

The assay can be described thus: viability loss with induced miR-34 in A549 – imaging, A549 dox-inducible miR-34, nuclei and caspase counts, primary screen (AID 1347080). Also: test concentration not given here. To be noted: A549 miR-34 inducible, Hoechst nuclei count, 48 h; hits give low values; cell number ratio, induced over uninduced.
In the case of `CCCCCC(=O)/C=C/[C@H]1[C@H](O)CC(=O)[C@@H]1CCCCCCC(=O)O`, the fold change is 1.03 (inactive).

Turning to `CCCCC[C@](C)(O)/C=C/[C@@H]1[C@@H](C/C=C\CCCC(=O)OC)[C@@H](O)C[C@H]1O`, the fold change was 0.977 (inactive).

With `CCCCC/C=C\C/C=C\CCCCCCCC(=O)OCC`, the fold change was 0.908 (inactive).

For the molecule `CCCCC[C@H](O)C/C=C1/C(=O)C[C@H](O)[C@@H]1C/C=C\CCCC(=O)O`, the fold change is 0.935 (inactive).

As to `CCCCCCC[C@H](O)/C=C/[C@@H]1[C@@H](C/C=C\CCCC(=O)O)[C@@H](O)C[C@H]1O`, the fold change was 0.945 (inactive).

As for `CCCCC[C@H](O)/C=C/[C@@H]1[C@H]2C/C(=C\CCCC(=O)O)C[C@H]2C[C@H]1O`, the fold change is 0.922 (inactive).

For `CCCCCCCCCCCCCCCC(=O)OC[C@@H](O)COP(=O)([O-])OCC[N+](C)(C)C`, the fold change was 1.02 (inactive).

For the molecule `CCCCC[C@H](O)/C=C/[C@H]1C(=O)C[C@H](O)[C@@H]1C/C=C\CCCC(=O)OCC(O)CO` (stereo partly specified), the fold change was 1.06 (inactive).

For `CCCCCCC(Sc1nc(Cl)cc(NCc2ccc(-c3ccccc3)cc2)n1)C(=O)O` (stereo unspecified), the fold change was 0.993 (inactive).

With `CC(C)OC(=O)CCC/C=C\C[C@@H]1[C@@H](/C=C/C(=O)COc2cccc(C(F)(F)F)c2)[C@H](O)C[C@@H]1O`, the fold change was 0.979 (inactive).

With `COc1cc([C@@H]2c3cc4c(cc3[C@@H](OC3OC5COC(C)OC5C(O)C3O)[C@H]3COC(=O)[C@H]23)OCO4)cc(OC)c1O` (stereo partly specified), the fold change was 0.828 (inactive).

As for `O=C(O)CCC/C=C/C[C@@H]1[C@@H](/C=C/[C@@H](O)COc2cccc(C(F)(F)F)c2)[C@H](O)C[C@@H]1O`, the fold change is 0.985 (inactive).

In the case of `c1ccc(C(OC2CCN(CCCc3nn[nH]n3)CC2)c2ccccc2)cc1`, the fold change was 0.935 (inactive).

Consider `COc1ccc(/C=C/C(=O)CC(=O)/C=C/c2cccc(O)c2OC)cc1O`, for which the fold change was 0.925 (inactive).

For the molecule `CCCCC[C@H](O)/C=C/[C@H]1C2CC(CO2)[C@@H]1C/C=C\CCCC(=O)O` (stereo partly specified), the fold change is 0.956 (inactive).

Regarding `O=C(O)CCC/C=C\C[C@@H]1[C@@H](/C=C/[C@@H](O)COc2ccccc2)[C@H](O)C[C@@H]1O`, the fold change was 0.956 (inactive).

As to `O=C(Cc1ccccc1Nc1c(Cl)cccc1Cl)Oc1ccc(-c2cc(=S)ss2)cc1`, the fold change was 0.933 (inactive).

With `CCCCC(C)(C)[C@H](O)/C=C/[C@H]1C=CC(=O)[C@@H]1C/C=C\CCCC(=O)O`, the fold change is 0.967 (inactive).

For the molecule `CCCCC[C@H](O)/C=C/[C@H]1[C@H](O)CC(=O)[C@@H]1C/C=C\CCCC(=O)Oc1ccc(NC(C)=O)cc1`, the fold change was 0.993 (inactive).

As to `Cc1c(C)c2c(c(C)c1O)CCC(C)(CCCC(C)C(=O)O)O2` (stereo unspecified), the fold change was 0.962 (inactive).

On to `CCCCC/C=C\C/C=C\CCCCCCCC(=O)OCC(COC(=O)CCCCCCCCCCCCCCC)OC(=O)CCCCCCC/C=C\CCCCCCCC` (stereo unspecified), for which the fold change was 1.03 (inactive).

As to `CCCCCOc1ccccc1C(O)CC#CCCCC(=O)OC` (stereo unspecified), the fold change was 0.937 (inactive).

`CCCCCCCC/C=C\CCCCCCCC(=O)N[C@H](CO)Cc1ccc(O)cc1`: the fold change is 1.03 (inactive).

Regarding `C=C1C[C@H](O)[C@H](C/C=C\CCCC(=O)O)[C@H]1/C=C/[C@@H](O)CCCCC`, the fold change was 0.988 (inactive).

As for `CCCCCC/C=C\CCCCCCCC(=O)OCC`, the fold change was 0.904 (inactive).

Take `CCCCCCCCCCCCCCCC(=O)OCC`: the fold change is 0.854 (inactive).

As for `COc1ccc2c(c1)c(CC(=O)Nc1ccc(NC(C)=O)cc1)c(C)n2C(=O)c1ccc(Cl)cc1`, the fold change is 1.05 (inactive).

`CC(C)Oc1ccc(Cc2ccc(NC3=NCCN3)cc2)cc1`: the fold change is 0.976 (inactive).

Consider `CCCCC[C@H](O)/C=C/[C@H]1C=CC(=O)[C@H]1CCCCCCC(=O)O`, for which the fold change is 0.88 (inactive).

Turning to `Cc1nnsc1C(=O)Nc1ccc(-n2nc(C(F)(F)F)cc2C(F)(F)F)cc1`, the fold change was 1.08 (inactive).

Take `CCCCC[C@H](O)/C=C/[C@H]1CC[C@@H](O)[C@@H]1C/C=C\CCCC(=O)O`: the fold change was 0.973 (inactive).

Take `CCOC(=O)c1ccnc(C(=O)OCC)c1`: the fold change is 0.975 (inactive).

On to `CCCCC(C)(C)[C@H](O)/C=C/[C@H]1[C@H](O)CC(=O)[C@@H]1CC(=O)CCCCC(=O)O`, for which the fold change was 0.919 (inactive).

In the case of `CCCCC[C@H](O)/C=C/[C@H]1[C@H](O)CC(=O)[C@@H]1CCCCCCCCC(=O)O`, the fold change is 0.947 (inactive).

Take `CC(C)CCCCCCC/C=C\C(=O)O`: the fold change is 0.991 (inactive).

With `CCCCC[C@H](O)/C=C/[C@H]1C2COC(C2)[C@@H]1C/C=C/CCCC(=O)O` (stereo partly specified), the fold change was 0.903 (inactive).
